# Results taken from the supplement of paper PMC8728848.
# Shown is part of a subset that was picked to be rich in the strongest signals.
# B1: Ficolin A (Rattus norvegicus), Q9WTS8 (protein)
# chain: MWWPMLWAFPVLLCLCSSQALGQESGACPDVKIVGLGAQDKVAVIQSCPSFPGPPGPKGEPGSPAGRGERGLQGSPGKMGPPGSKGEPGTMGPPGVKGEKGERGTASPLGQKELGDALCRRGPRSCKDLLTRGIFLTGWYTIYLPDCRPLTVLCDMDVDGGGWTVFQRRVDGSINFYRDWDSYKRGFGNLGTEFWLGNDYLHLLTANGNQELRVDLREFQGQTSFAKYSSFQVSGEQEKYKLTLGQFLEGTAGDSLTKHNNMAFSTHDQDNDTNGGKNCAALFHGAWWYHDCHQSNLNGRYLPGSHESYADGINWLSGRGHRYSYKVAEMKIRAS
# B2: PMA (Polygonatum multiflorum) (protein)
# chain: LLTTTLFVFISSTRSLASTNVLYSDVGNAILNAKESLIYGDYRLDMQSDCNLVLYNKAAPYWASGTRWSWGGNCHLNLQSNGELVMYAYLGRTRIAIWRSGIISATGSYALVLKYDGALHVHGPSLWSTNATGPTTPTTASWSIDSTLWSGDVATIGPTIANGDYKLELLDTCNLTLSNTKTGQVLWYTNTTDWVHDCYVNIEGNGELKIKYLGGATLWSNKVGAGYTNNYVLGLRPDGKLDTYNAPIWSPTIGPGVHVAPAVYNASSNAVAAEGNGEKIAMVTGRAKNST
# Legend:
# Assay in all cases: glycan array binding signal (z-score within array); higher = stronger binding
# Conditions in all cases: glycan notation: IUPAC condensed, linker removed
# [1] = biological target: Fuc(a1-2)[GalNAc(a1-3)]Gal(b1-4)GlcNAc
# In short: (§1)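 Arrays were curated from the Consortium for Functional Glycomics database, 3228 in total, and kept only where the protein sequence was available. Binding is expressed as a within-array Z-score. This score was averaged across arrays of the same protein sequence at different concentrations or buffers and across linkers, and negative values can be read as non-binding.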
# Gal(a1-3)Gal(b1-4)Glc = biological target: Gal(a1-3)Gal(b1-4)Glc
# In short: as §1
# [2] = biological target: Gal(a1-3)Gal(b1-4)[Fuc(a1-3)]GlcNAc
# In short: as §1
# [3] = biological target: Gal(b1-3)[Fuc(a1-4)]GlcNAc
# In short: as §1
# Gal(b1-4)Glc6S = biological target: Gal(b1-4)Glc6S
# In short: as §1
# Glc(b1-4)Glc = biological target: Glc(b1-4)Glc
# In short: as §1
# [4] = biological target: GlcNAc(a1-6)Gal(b1-4)GlcNAc
# In short: as §1
# [5] = biological target: GlcNAc(b1-2)Man(a1-3)[GlcNAc(b1-2)Man(a1-6)]Man(b1-4)GlcNAc(b1-4)GlcNAc
# In short: as §1
# GlcNAc(b1-3)Gal(b1-4)Glc = biological target: GlcNAc(b1-3)Gal(b1-4)Glc
# In short: as §1
# [6] = biological target: GlcNAc(b1-3)Gal(b1-4)GlcNAc
# In short: as §1
# [7] = biological target: Man(a1-2)Man(a1-3)[Man(a1-2)Man(a1-6)]Man(a1-6)[Man(a1-2)Man(a1-2)Man(a1-3)]Man
# In short: as §1
# [8] = biological target: Neu5Ac(a2-3)Gal(b1-3)[Fuc(a1-4)]GlcNAc(b1-3)Gal(b1-4)[Fuc(a1-3)]GlcNAc
# In short: as §1
# [9] = biological target: Neu5Ac(a2-3)Gal(b1-3)[Neu5Ac(a2-6)]GalNAc
# In short: as §1
# [10] = biological target: Neu5Ac(a2-3)Gal(b1-4)GlcNAc(b1-2)Man(a1-3)[Neu5Ac(a2-6)Gal(b1-4)GlcNAc(b1-2)Man(a1-6)]Man(b1-4)GlcNAc(b1-4)GlcNAc
# In short: as §1
# [11] = biological target: Neu5Ac(a2-3)Gal(b1-4)GlcNAc(b1-3)Gal(b1-3)GlcNAc
# In short: as §1
# [12] = biological target: Neu5Ac(a2-3)[GalNAc(b1-4)]Gal(b1-4)Glc
# In short: as §1
# Neu5Ac(a2-6)Gal = biological target: Neu5Ac(a2-6)Gal
# In short: as §1
# Neu5Ac(a2-8)Neu5Ac = biological target: Neu5Ac(a2-8)Neu5Ac
# In short: as §1
# [13] = biological target: Neu5Ac(a2-8)Neu5Ac(a2-8)Neu5Ac(a2-3)[GalNAc(b1-4)]Gal(b1-4)Glc
# In short: as §1
# [14] = biological target: Neu5Ac(b2-6)Gal(b1-4)GlcNAc
# In short: as §1
# [15] = biological target: Fuc(a1-2)[GalNAc(a1-3)]Gal(b1-4)Glc
# In short: as §1
# [16] = biological target: Fuc(a1-2)[GalNAc(a1-3)]Gal(b1-4)[Fuc(a1-3)]GlcNAc
# In short: as §1
# Gal(a1-4)Gal(b1-4)Glc = biological target: Gal(a1-4)Gal(b1-4)Glc
# In short: as §1
# Gal(b1-3)Gal = biological target: Gal(b1-3)Gal
# In short: as §1
# Gal(b1-4)GlcNAc = biological target: Gal(b1-4)GlcNAc
# In short: as §1
# [17] = biological target: Gal(b1-4)GlcNAc(b1-2)Man(a1-3)[Gal(b1-4)GlcNAc(b1-2)Man(a1-6)]Man(b1-4)GlcNAc(b1-4)GlcNAc
# In short: as §1
# GalNAc(a1-3)Gal = biological target: GalNAc(a1-3)Gal
# In short: as §1
# GalNAc(b1-4)GlcNAc = biological target: GalNAc(b1-4)GlcNAc
# In short: as §1
# GlcNAc(b1-3)Gal = biological target: GlcNAc(b1-3)Gal
# In short: as §1
# [18] = biological target: GlcNAc(b1-6)Gal(b1-4)GlcNAc
# In short: as §1
# [19] = biological target: Man(a1-2)Man(a1-2)Man(a1-6)[Man(a1-3)]Man
# In short: as §1
# [20] = biological target: Man(a1-2)Man(a1-3)[Man(a1-2)Man(a1-6)]Man
# In short: as §1
# [21] = biological target: Man(a1-3)[Man(a1-6)]Man(a1-6)[Man(a1-3)]Man(b1-4)GlcNAc(b1-4)GlcNAc
# In short: as §1
# [22] = biological target: Neu5Ac(a2-3)Gal(b1-3)[Neu5Ac(a2-3)Gal(b1-4)]GlcNAc
# In short: as §1
# Neu5Ac(a2-3)Gal(b1-4)Glc = biological target: Neu5Ac(a2-3)Gal(b1-4)Glc
# In short: as §1
# Neu5Ac(a2-6)Gal(b1-4)Glc = biological target: Neu5Ac(a2-6)Gal(b1-4)Glc
# In short: as §1
# [23] = biological target: Neu5Ac(a2-8)Neu5Ac(a2-8)Neu5Ac(a2-8)Neu5Ac(a2-3)[GalNAc(b1-4)]Gal(b1-4)Glc
# In short: as §1
Binder,glycan array binding signal (z-score) [1],glycan array binding signal (z-score) (Gal(a1-3)Gal(b1-4)Glc),glycan array binding signal (z-score) [2],glycan array binding signal (z-score) [3],glycan array binding signal (z-score) (Gal(b1-4)Glc6S),glycan array binding signal (z-score) (Glc(b1-4)Glc),glycan array binding signal (z-score) [4],glycan array binding signal (z-score) [5],glycan array binding signal (z-score) (GlcNAc(b1-3)Gal(b1-4)Glc),glycan array binding signal (z-score) [6],glycan array binding signal (z-score) [7],glycan array binding signal (z-score) [8],glycan array binding signal (z-score) [9],glycan array binding signal (z-score) [10],glycan array binding signal (z-score) [11],glycan array binding signal (z-score) [12],glycan array binding signal (z-score) (Neu5Ac(a2-6)Gal),glycan array binding signal (z-score) (Neu5Ac(a2-8)Neu5Ac),glycan array binding signal (z-score) [13],glycan array binding signal (z-score) [14],glycan array binding signal (z-score) [15],glycan array binding signal (z-score) [16],glycan array binding signal (z-score) (Gal(a1-4)Gal(b1-4)Glc),glycan array binding signal (z-score) (Gal(b1-3)Gal),glycan array binding signal (z-score) (Gal(b1-4)GlcNAc),glycan array binding signal (z-score) [17],glycan array binding signal (z-score) (GalNAc(a1-3)Gal),glycan array binding signal (z-score) (GalNAc(b1-4)GlcNAc),glycan array binding signal (z-score) (GlcNAc(b1-3)Gal),glycan array binding signal (z-score) [18],glycan array binding signal (z-score) [19],glycan array binding signal (z-score) [20],glycan array binding signal (z-score) [21],glycan array binding signal (z-score) [22],glycan array binding signal (z-score) (Neu5Ac(a2-3)Gal(b1-4)Glc),glycan array binding signal (z-score) (Neu5Ac(a2-6)Gal(b1-4)Glc),glycan array binding signal (z-score) [23]
B1,-0.02,-0.071,-0.105,-0.069,-0.092,-0.11,17.3,-0.048,-0.056,-0.094,-0.092,-0.064,0.325,-0.027,-0.098,0.265,-0.042,0.58,-0.047,1.16,–,–,–,–,–,–,–,–,–,–,–,–,–,–,–,–,–
B2,–,–,–,–,–,–,–,5.03,–,–,–,–,–,–,–,–,–,–,–,–,-0.249,-0.236,-0.244,-0.195,-0.068,7.37,-0.253,-0.246,-0.263,-0.255,5.65,4.98,2.16,-0.191,-0.233,-0.255,-0.245
